According to PubChem BioAssay AID602248 (The Scripps Research Institute Molecular Screening Center, 2012):
Hit rate of the full screen: of about 360,000 compounds, about 1,700 (0.47%) were called active. The sample holds actives, similar compounds and a random draw of the others, so the mix is not that of the screen. Values without a mark were called inactive. Cut-off read from the data, not from the text of the source: active = activation above about 15%; inactive = the rest.

Experiment: counter-screen for M1 agonists: effect in parental CHO-K1 cells (AID 602248);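 note: untransfected CHO-K1 host cells lacking M1 receptor as counterscreen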
Settings: Fluo-8 calcium fluorescence, at 3 µM, stronger effect = higher value

SMILES	activation
CCCn1c(C(=O)c2ccccc2OC)nc2ccccc21	-0.18%
CNC(=O)Nc1ccc(C(O)(C(=O)OC)C(F)(F)F)cc1 (stereo not given)	1.17%
CCCCCCCCCCCCn1ccc(=N)cc1	31.4% (active)
N=c1ccccn1Cc1ccccc1	15.6% (active)
CCN1CCN(c2nc3c(c(=O)[nH]2)CCC3)CC1	0.18%
CN(C)C(=O)Oc1ccc(OCc2cccc[n+]2C)cc1	-0.29%
O=C(COC(=O)c1ccccc1)Nc1ccc(Cl)cc1C(=O)c1ccccc1	0.05%
CC(C)N(CC#CCC1(O)c2ccccc2-c2ccccc21)C(C)C	0.55%
Cc1cc(C(=O)OCC(=O)Nc2c(F)cccc2F)c(C)n1C1CC1	0.33%
COC(=O)C1=C(c2cccc(OCc3ccccc3)c2)C[C@@H]2CC[C@H]1N2C(=O)NNCc1ccccc1	0.39%
O=C(CCNS(=O)(=O)c1ccccc1)Nc1ccc(Cl)cc1C(=O)c1ccccc1	16% (active)
CCOC(=O)CC1=C(C(=O)OCC)C2(C(=O)N1)C(C(=O)OC)=C(N)Oc1ccccc12 (stereo not given)	-0.01%
O=C1NC(=O)C(CCc2ccccn2)(Cc2cccc(Cl)c2Cl)C(=O)N1c1ccc(Br)cc1 (stereo not given)	4.3%
CN1CCN(C(=S)SCC(=O)Nc2ccc(Cl)cc2C(=O)c2ccccc2)CC1	3.53%
CC1=C2C(=O)C3C(CC=C4CC(OC5OC(O)C(O)C(O)C5CO)CCC43C)C2CCC12OC1CC(C)CNC1C2C (stereo not given)	1.23%
